Assay [1] can be described thus: ATG_GLI_CIS: Attagene CIS-FACTORIAL HepG2 Assay for human Zinc Finger Protein GLI1 (AID 2282945). As to conditions: HepG2, Attagene cis-factorial reporter mRNA, GLI element; actives raise or lower the signal. In a few lines:
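Transiently transfected HepG2 cells report endogenous transcription factor activity via cis-element-driven reporter units. After 24 h compound exposure, reporter mRNA was measured by RT-PCR with capillary electrophoresis; bidirectional fitting against DMSO baseline.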

In assay [2] the target is Bile acid receptor (Homo sapiens) (UniProt Q96RI1). Put plainly: ATG_IR1_CIS: Attagene CIS-FACTORIAL HepG2 Assay for human Nuclear Receptor Subfamily 1 Group H Member 4 (NR1H4), IR1 submotif (AID 2282946). As to conditions: IR1 reporter transcription, actives raise or lower the signal. In a few lines:
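Fluorescence of capillary-separated, HpaI-digested RT-PCR reporter products gave IR1-element mRNA induction in HepG2 cells 24 h after dosing. Endogenous transcription factors drove the cis-regulated reporters; activity was fitted bidirectionally against DMSO.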

Assay [3] is described as follows: ATG_GRE_CIS: Attagene CIS-FACTORIAL HepG2 Assay for human Glucocorticoid Response Elements (GRE) (AID 2282947). As to conditions: HepG2 GRE cis-reporter, Attagene multiplex mRNA; actives raise or lower the signal. In a few lines:
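Read-out: fluorescent reporter-transcript fragments separated by capillary electrophoresis after RT-PCR. Transiently transfected HepG2 cells carrying cis-element-driven reporter units were dosed for 24 h; gain or loss of signal fitted against DMSO control.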

A short description of assay [4]: ATG_ISRE_CIS: Attagene CIS-FACTORIAL HepG2 Assay for human Interferon Regulatory Factor 1 (IRF1) binding to an Interferon-Stimulated Response Element (ISRE) (AID 2282948). As to conditions: HepG2 ISRE cis-reporter (Attagene), mRNA transcription readout; actives raise or lower the signal. In a few lines:
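Read-out: fluorescent RT-PCR products resolved by capillary electrophoresis, reporting endogenous transcription factor activity via ISRE-driven reporter mRNA in transfected HepG2 cells dosed for 24 h; gain or loss fitted relative to DMSO.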

Assay [5] in a line: ATG_M_32_CIS: Attagene CIS-FACTORIAL HepG2 Assay for M32 Transcription Factor (Internal Marker) (AID 2282949).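 Further: background control marker of the multiplexed CIS panel rather than a real target.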 As to conditions: HepG2 Attagene cis-factorial M32 reporter, mRNA; actives raise or lower the signal. In a few lines: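 Using DMSO as baseline, bidirectional curve fits were applied to reporter mRNA signals. These came from transiently transfected HepG2 cells exposed for 24 h, with RNA analysed by RT-PCR, FAM primer extension, HpaI digestion and CE.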

Assay [6] in a line: ATG_M_06_CIS: Attagene CIS-FACTORIAL HepG2 Assay for M06 Transcription Factor (Internal Marker) (AID 2282950). As to conditions: HepG2 Attagene CIS-FACTORIAL M06 internal marker reporter; actives raise or lower the signal. In a few lines:
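One of many multiplexed endpoints: HepG2 reporter mRNA after 24 h dosing, detected by RT-PCR and capillary electrophoresis fluorescence; gain or loss of signal analysed against DMSO.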

Assay [7] addresses Hypoxia-inducible factor 1-alpha (Homo sapiens) (UniProt Q16665). Put plainly: ATG_HIF1a_CIS: Attagene CIS-FACTORIAL HepG2 Assay for human Hypoxia Inducible Factor 1 (HIF1A) (AID 2282951). As to conditions: HepG2 Attagene cis-factorial HIF1a reporter transcription; actives raise or lower the signal. In a few lines: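 Activity is fitted in both directions relative to DMSO. Reporter transcripts are read by RT-PCR, fluorescent primer extension and capillary electrophoresis after 24 h chemical treatment. The cells are HepG2 carrying transiently transfected cis-element-driven reporter units responding to endogenous factors.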

Assay [8] deals with Hepatocyte nuclear factor 6 (Homo sapiens) (UniProt Q9UBC0). Kind of assay: ATG_HNF6_CIS: Attagene CIS-FACTORIAL HepG2 Assay for human Hepatocyte Nuclear Factor 6 (HNF6) (AID 2282952). As to conditions: HepG2 Attagene cis-factorial HNF6 reporter transcription; actives raise or lower the signal. In a few lines: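 Using cis-element reporters in HepG2 liver cells, the assay tracks endogenous factor-driven transcription 24 h post-dosing. Signal comes from 6-FAM-labelled, HpaI-digested RT-PCR fragments, with gain or loss scored against DMSO.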

For assay [9], the target named is Heat shock factor protein 1 (Homo sapiens) (UniProt Q00613). Kind of assay: ATG_HSE_CIS: Attagene CIS-FACTORIAL HepG2 Assay for human Heat Shock Transcription Factor 1 (HSE) (AID 2282953). As to conditions: HepG2 HSE cis-reporter, Attagene RNA transcription; actives raise or lower the signal. In a few lines:
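Using HepG2 with transfected cis-driven reporter constructs, compound effects on endogenous factor activity are scored as reporter mRNA change at 24 h. Detection: RT-PCR, HpaI digestion, capillary electrophoresis; bidirectional fitting to DMSO.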

Assay [10] is described as follows: ATG_MRE_CIS: Attagene CIS-FACTORIAL HepG2 Assay for human Metal Responsive Element (MRE) (AID 2282954). As to conditions: HepG2 MRE cis-reporter transcription, Attagene multiplex; actives raise or lower the signal. In a few lines:
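RT-PCR/capillary electrophoresis readout of reporter mRNA, 24 h post-dosing, in HepG2 cells transfected with multiplexed cis-regulated reporter constructs. Gain or loss of signal fitted bidirectionally against DMSO baseline.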

Activity calls are given as the source filed them. How the source made its calls: active means hit-call score of the fitted dose curve at least 0.9, where 1 is the maximum; inactive means score below 0.9.

Sequence of Bile acid receptor (Homo sapiens) (Q96RI1 whole entry, looked up): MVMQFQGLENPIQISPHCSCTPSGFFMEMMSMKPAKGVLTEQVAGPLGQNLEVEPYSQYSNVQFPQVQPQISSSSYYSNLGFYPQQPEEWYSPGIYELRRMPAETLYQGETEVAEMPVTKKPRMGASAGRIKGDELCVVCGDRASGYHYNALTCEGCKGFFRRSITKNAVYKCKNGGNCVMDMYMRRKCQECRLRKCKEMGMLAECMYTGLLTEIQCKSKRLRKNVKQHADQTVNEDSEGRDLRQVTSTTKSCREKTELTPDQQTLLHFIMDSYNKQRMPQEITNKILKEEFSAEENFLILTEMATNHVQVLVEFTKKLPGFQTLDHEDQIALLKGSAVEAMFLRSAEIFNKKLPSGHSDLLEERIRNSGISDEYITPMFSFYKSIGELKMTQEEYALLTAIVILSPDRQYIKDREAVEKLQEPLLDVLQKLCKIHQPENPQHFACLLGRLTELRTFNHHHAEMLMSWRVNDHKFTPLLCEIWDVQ
Sequence of Hepatocyte nuclear factor 6 (Homo sapiens) (Q9UBC0 whole entry, looked up, the tested form may be a part): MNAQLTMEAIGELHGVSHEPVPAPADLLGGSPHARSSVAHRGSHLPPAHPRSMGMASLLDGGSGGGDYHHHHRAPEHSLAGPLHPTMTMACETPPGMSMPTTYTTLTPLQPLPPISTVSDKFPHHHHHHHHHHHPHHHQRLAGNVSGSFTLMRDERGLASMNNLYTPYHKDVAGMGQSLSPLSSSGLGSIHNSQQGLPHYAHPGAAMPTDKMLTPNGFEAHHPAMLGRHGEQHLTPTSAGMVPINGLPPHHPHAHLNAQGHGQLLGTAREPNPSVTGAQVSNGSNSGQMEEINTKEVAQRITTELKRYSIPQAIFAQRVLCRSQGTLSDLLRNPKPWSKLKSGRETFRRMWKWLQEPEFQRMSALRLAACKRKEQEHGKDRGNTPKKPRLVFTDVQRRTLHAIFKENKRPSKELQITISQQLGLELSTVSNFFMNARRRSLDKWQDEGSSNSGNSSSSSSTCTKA
Sequence of Hypoxia-inducible factor 1-alpha (Homo sapiens) (Q16665 whole entry, looked up): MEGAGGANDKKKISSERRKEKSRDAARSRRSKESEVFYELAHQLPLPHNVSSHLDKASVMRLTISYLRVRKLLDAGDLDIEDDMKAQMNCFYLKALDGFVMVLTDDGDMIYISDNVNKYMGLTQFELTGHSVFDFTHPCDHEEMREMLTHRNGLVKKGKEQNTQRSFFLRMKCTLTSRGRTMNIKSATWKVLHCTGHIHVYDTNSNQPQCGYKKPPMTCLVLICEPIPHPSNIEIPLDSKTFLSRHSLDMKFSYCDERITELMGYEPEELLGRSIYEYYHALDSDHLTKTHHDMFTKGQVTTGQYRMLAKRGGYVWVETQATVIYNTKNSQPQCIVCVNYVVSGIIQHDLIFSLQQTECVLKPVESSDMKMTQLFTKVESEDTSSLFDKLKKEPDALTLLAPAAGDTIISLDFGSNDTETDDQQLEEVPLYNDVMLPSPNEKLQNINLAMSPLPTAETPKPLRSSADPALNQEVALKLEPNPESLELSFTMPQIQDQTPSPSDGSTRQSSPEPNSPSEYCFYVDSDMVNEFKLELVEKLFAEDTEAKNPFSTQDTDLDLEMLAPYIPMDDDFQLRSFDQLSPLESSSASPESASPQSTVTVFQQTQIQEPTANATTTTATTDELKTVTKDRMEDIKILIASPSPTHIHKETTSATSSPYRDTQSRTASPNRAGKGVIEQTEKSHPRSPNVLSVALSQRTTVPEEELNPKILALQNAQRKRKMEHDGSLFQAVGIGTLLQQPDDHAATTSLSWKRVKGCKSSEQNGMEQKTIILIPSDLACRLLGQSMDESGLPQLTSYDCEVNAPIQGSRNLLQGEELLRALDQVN
Sequence of Heat shock factor protein 1 (Homo sapiens) (Q00613 whole entry, looked up): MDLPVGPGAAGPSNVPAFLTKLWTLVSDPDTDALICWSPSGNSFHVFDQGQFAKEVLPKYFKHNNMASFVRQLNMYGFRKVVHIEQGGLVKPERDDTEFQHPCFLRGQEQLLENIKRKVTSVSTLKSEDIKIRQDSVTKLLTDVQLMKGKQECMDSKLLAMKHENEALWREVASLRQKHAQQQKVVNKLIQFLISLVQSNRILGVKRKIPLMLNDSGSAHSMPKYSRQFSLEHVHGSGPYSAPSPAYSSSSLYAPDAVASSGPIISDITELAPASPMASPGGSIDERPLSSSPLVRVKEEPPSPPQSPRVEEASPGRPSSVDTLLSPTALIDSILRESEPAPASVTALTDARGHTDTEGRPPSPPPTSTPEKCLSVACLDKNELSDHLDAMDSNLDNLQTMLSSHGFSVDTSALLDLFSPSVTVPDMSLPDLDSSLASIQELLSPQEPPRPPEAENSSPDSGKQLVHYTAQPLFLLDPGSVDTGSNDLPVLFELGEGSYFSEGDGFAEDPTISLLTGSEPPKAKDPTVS

On to `CC(C)C(=O)OCc1ccccc1`, for which the call in assay [1], in [2], in assay [3], in [4], in [5] and in assay [6] was inactive. Moreover, the result in assay [7], in assay [8], in assay [9] and in assay [10] was inactive.

For `CC(C)OC(=O)COc1ccc(Cl)cc1Cl`, the compound was classed as inactive in [1], in assay [2], in assay [3], in [4], in assay [5] and in assay [6]. In addition, the result in assay [7], in assay [8], in assay [9] and in [10] was inactive.

As for `CCCCCCCCn1sc(Cl)c(Cl)c1=O`, the AC50 – broadly, the concentration giving half of the maximal activity seen – is 11.1 µM (active) in [1]; 18.6 µM (active) in [3]; 15.9 µM (active) in [5]; 16.3 µM (active) in [7]; 11.1 µM (active) in assay [9]. For the same compound, the result in [2], in [4], in assay [6], in assay [8] and in [10] was inactive.

Take `CCN=c1cc2oc3cc(NCC)c(C)cc3c(-c3ccccc3C(=O)OCC)c-2cc1C`: the AC50 was 16.3 µM (active) in assay [1]; 16.5 µM (active) in assay [2]; 8.05 µM (active) in assay [4]; 17 µM (active) in assay [9]; 9.29 µM (active) in [10]. For the same compound, the outcome in assay [3], in assay [5], in assay [6], in assay [7] and in assay [8] was inactive.

For `Cc1ccc([N+](=O)[O-])c(C)c1`, the result in assay [1], in assay [2], in assay [3], in assay [4], in assay [5] and in assay [6] was inactive. The outcome in assay [7], in assay [8], in assay [9] and in assay [10] was inactive.

As for `C=CC(=O)OCCC(F)(F)C(F)(F)C(F)(F)C(F)(F)F`, the compound was called inactive in assay [1], in assay [2], in assay [3], in assay [4], in assay [5] and in assay [6]. The outcome in [7], in assay [8], in assay [9] and in assay [10] was inactive.

`COCCC(=O)OC`: the compound was classed as inactive in [1], in assay [2], in assay [3], in assay [4], in assay [5] and in assay [6]. Further, the compound was called inactive in assay [7], in [8], in assay [9] and in [10].

For the compound `CO[Si](C)(CCC(F)(F)C(F)(F)C(F)(F)C(F)(F)C(F)(F)C(F)(F)F)OC`, the outcome in assay [1], in assay [2], in assay [3], in assay [4], in assay [5] and in [6] was inactive. In addition, the result in [7], in [8], in assay [9] and in assay [10] was inactive.

As for `C#CC(O)CCC` (stereo unspecified), the result in [1], in assay [2], in assay [3], in [4], in assay [5] and in [6] was inactive. For the same compound, the compound was classed as inactive in assay [7], in [8], in assay [9] and in assay [10].

On to `CCCCOC(=O)[C@H](C)O`, for which the compound was classed as inactive in [1], in [2], in assay [3], in [4], in assay [5] and in [6]. Besides, the outcome in [7], in [8], in [9] and in assay [10] was inactive.

`CC(C)OC=O`: the compound was called inactive in [1], in assay [2], in assay [3], in [4], in assay [5] and in assay [6]. Moreover, the outcome in assay [7], in [8], in assay [9] and in [10] was inactive.

For the compound `CN1CN(C)CN(C)C1`, the result in assay [1], in [2], in assay [3], in assay [5], in [6] and in [7] was inactive. For the same compound, the compound was called inactive in assay [8]. Also, the AC50 is 74.3 µM (active) in [4], 160 µM (active) in assay [9] and 182 µM (active) in assay [10].

Consider `CN(N=O)C(=O)N[C@@H]1[C@@H](O)[C@H](O)[C@@H](CO)O[C@@H]1O`, for which the outcome in assay [1], in assay [2], in assay [3], in [4], in [5] and in assay [6] was inactive. Also, the outcome in assay [7], in [8], in assay [9] and in assay [10] was inactive.

Consider `CCC(=O)OC(C)c1ccccc1` (stereo unspecified), for which the outcome in assay [1], in [2], in [3], in assay [4], in assay [5] and in assay [6] was inactive. In addition, the result in [7], in assay [8], in [9] and in [10] was inactive.

Consider `CCOCOCC`, for which the call in assay [1], in assay [2], in assay [3], in [4], in assay [5] and in assay [6] was inactive. The compound was classed as inactive in assay [7], in assay [8], in assay [9] and in [10].

With `O=C(O)C(F)(F)C(F)(F)C(F)(F)OC(F)(F)F`, the call in [1], in assay [2], in assay [3], in assay [4], in [5] and in [6] was inactive. The compound was called inactive in assay [7], in assay [8] and in [10].

As to `CC(C)(C)c1cc(CCC(=O)OCC(COC(=O)CCc2cc(C(C)(C)C)c(O)c(C(C)(C)C)c2)(COC(=O)CCc2cc(C(C)(C)C)c(O)c(C(C)(C)C)c2)COC(=O)CCc2cc(C(C)(C)C)c(O)c(C(C)(C)C)c2)cc(C(C)(C)C)c1O`, the compound was called inactive in assay [1], in [2], in assay [3], in [4], in assay [5] and in assay [6]. Further, the call in assay [7], in [8], in assay [9] and in [10] was inactive.

In the case of `O=C1c2c(O)ccc(Nc3ccc(CCO)cc3)c2C(=O)c2c([N+](=O)[O-])ccc(O)c21`, the result in assay [1], in assay [2], in [3], in [4], in assay [5] and in [6] was inactive. The call in assay [7], in [8], in [9] and in assay [10] was inactive.

In the case of `CC(C)CC=C(C=O)c1ccccc1`, the outcome in assay [1], in assay [2], in assay [3], in [4], in [5] and in [6] was inactive. The compound was classed as inactive in [7], in assay [8], in assay [9] and in [10].

As to `CCCCCCCCCCCCCCCCC`, the call in assay [1], in assay [2], in assay [3], in assay [4], in assay [5] and in assay [6] was inactive. The compound was called inactive in assay [7], in [8] and in assay [10].

In the case of `CCOCN(C(=O)CS(=O)(=O)O)c1c(C)cccc1CC`, the compound was called inactive in [1], in [2], in assay [3], in assay [4], in assay [5] and in assay [6]. In addition, the compound was called inactive in assay [7], in assay [8], in [9] and in assay [10].

Take `CCCCC(CC)COC(=O)c1ccc(N(C)C)cc1` (stereo unspecified): the compound was classed as inactive in assay [1], in assay [2], in assay [3], in assay [4], in assay [5] and in assay [6]. Besides, the compound was called inactive in assay [7], in assay [8] and in [10].

Take `O=C(O)C(F)(F)OC(F)(F)C(F)(F)OC(F)(F)C(F)(F)OC(F)(F)F`: the compound was classed as inactive in assay [1], in assay [2], in assay [3], in [4], in [5] and in [6]. Also, the compound was classed as inactive in [7], in assay [8] and in assay [10].

On to `F[Si-2](F)(F)(F)(F)F`, for which the call in assay [1], in assay [2], in assay [3], in assay [4], in assay [5] and in assay [6] was inactive. Moreover, the compound was called inactive in assay [7], in assay [8], in [9] and in [10].

The values are drawn from PubChem BioAssay (EPA / NIEHS).
